# From PubChem BioAssay (EPA / NIEHS)
# Activity calls are given as the source filed them. How the source made its calls: active means hit-call score of the fitted dose curve at least 0.9, where 1 is the maximum; inactive means score below 0.9.
# Target: Myc proto-oncogene protein (Homo sapiens) (UniProt P01106)
# Experiment: ATG_Myc_CIS: Attagene CIS-FACTORIAL HepG2 Assay for human Myelocytomatosis (Myc) Proto-Oncogene Transcription Factor (AID 2282990)
# Conditions: HepG2, Attagene cis-reporter transcription factor activity; actives raise or lower the signal
# Protocol: ATG_CIS is a cell-based, multiplexed-readout assay that uses HepG2, a human liver cell line, with measurements taken at 24 hours after chemical dosing in a 24-well plate.ATG_Myc_CIS is one of 52 assay component(s) measured or calculated from the ATG_CIS assay. It is designed to make measurements of mRNA induction, a form of inducible reporter, as detected with fluorescence intensity signals by Reverse transcription polymerase chain reaction (RT-PCR) and Capillary electrophoresis technology.Data from the assay component ATG_Myc_CIS was analyzed into 1 assay endpoint. This assay endpoint, ATG_Myc_CIS, was analyzed with bidirectional fitting relative to DMSO as the negative control and baseline of activity. Using a type of inducible reporter, measures of mRNA for gain or loss-of-signal activity can be used to understand the reporter gene at the transcription factor-level as they relate to the gene MYC. Furthermore, this assay endpoint can be referred to as a primary readout, because this assay has produced multiple assay endpoints where this one serves a reporter gene function. To generalize the intended target to other relatable targets, this assay endpoint is annotated to the dna binding intended target family, where the subfamily is basic helix-loop-helix leucine zipper.
# Human liver HepG2 cells are transiently transfected with multiple reporter transcription units (MRTUs) in 6-well plates using FuGene 6 reagent (Roche; 3 ml FuGene/1 mg DNA). The MRTU constructs are regulated by a cis-regulating element (promoter). […] A major difference between the CIS and TRANS system is that in CIS activities of endogenous TFs are measured, whereas the TRANS assay evaluates changes in activities of exogenous, chimeric NR-Gal4 proteins. […] At the end of 24 hour incubation, total RNA was isolated using TriZol reagent (Invitrogen). The isolated RNA is then reverse-transcribed using oligo(dT) primer and Mo-MLV reverse transcriptase (Invitrogen) with DNAse I (Ambion) treatment for 30 min. The one-tenth of the produced cDNA was amplified by PCR using Taq DNA polymerase (Invitrogen) and two reporter sequence-specific primers. The PCR products were fluorescently labeled by primer extension with 6-arboxyfluorescein (6-FAM) 5'-labeled reporter sequence-specific primer (2 min at 95 C, 20 s at 68 C and 10 min at 72 C) and these products were digested with 5U of HpaI (New England Biolabs) for 2h at 37 C. The fragments were purified using Qiaquick PCR columns (Qiagen), analyzed on an ABI 3130xL genetic analyzer (Applied Biosystems) with peak positions identified by using a set of X-rhodamine (ROX)-labeled MapMarker1000 molecular weight standards (BioVentures). The raw capillary electrophoresis data was processed using Attagraph software (Attagene).
# Chain of Myc proto-oncogene protein (Homo sapiens) (P01106 whole entry, looked up): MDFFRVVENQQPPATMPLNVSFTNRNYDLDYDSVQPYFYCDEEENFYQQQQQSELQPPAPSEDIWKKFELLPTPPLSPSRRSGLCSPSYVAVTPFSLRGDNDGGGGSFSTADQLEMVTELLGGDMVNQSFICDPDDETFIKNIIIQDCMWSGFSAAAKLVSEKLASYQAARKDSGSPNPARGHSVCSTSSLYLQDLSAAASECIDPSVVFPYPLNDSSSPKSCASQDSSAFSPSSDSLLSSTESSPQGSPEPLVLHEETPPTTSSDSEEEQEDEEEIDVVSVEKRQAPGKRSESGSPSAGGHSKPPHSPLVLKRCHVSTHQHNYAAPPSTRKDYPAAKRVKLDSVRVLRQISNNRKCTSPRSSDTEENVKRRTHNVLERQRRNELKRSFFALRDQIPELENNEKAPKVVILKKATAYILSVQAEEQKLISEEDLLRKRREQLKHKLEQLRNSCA
SMILES,outcome,AC50
CS(=O)(=O)c1ccc(C(=O)C2C(=O)CCCC2=O)c(Cl)c1COCC(F)(F)F,inactive,
OCCCCO,inactive,
CC(C=O)Cc1ccc2c(c1)OCO2 (stereo not given),inactive,
O=C(O)c1cc(I)cc(I)c1I,inactive,
c1ccc2sc(SNC3CCCCC3)nc2c1,,148 µM (active)
CCOP(=S)(OCC)Oc1ccc(Cl)cc1Cl,inactive,
CC(C)(C)c1ccccc1O,inactive,
CCCCS(=O)(=O)Cl,inactive,
C#C[C@]1(O)CC[C@H]2[C@@H]3CCC4=CC(=O)CC[C@]4(C)[C@H]3CC[C@@]21C,inactive,
N#CCCC(Br)(C#N)CBr (stereo not given),inactive,
O=C(Cl)OCCOCCOC(=O)Cl,inactive,
OC[C@@H](O)[C@H]1O[C@@H]2O[C@H](C(Cl)(Cl)Cl)O[C@@H]2[C@H]1O,inactive,
O=C(O)CC(O)(CC(=O)O)C(=O)O,inactive,
CCCCCCCCCCCCCCC(Br)C(=O)O (stereo not given),inactive,
Cc1ccc2nc3sc(=O)sc3nc2c1,,6.38 µM (active)
Oc1ccc(Cc2ccc(O)cc2)cc1,inactive,
C1CCC(C2CCCCC2)CC1,inactive,
CC(O)(CS(=O)(=O)c1ccc(F)cc1)C(=O)Nc1ccc(C#N)c(C(F)(F)F)c1 (stereo not given),inactive,
N#Cc1ccncc1,inactive,
CCOP(=S)(OCC)SCSc1cc(Cl)ccc1Cl,inactive,

SMILES,outcome,AC50
CC(C)CP(=S)(S)CC(C)C,inactive,
CC1CC(=O)O1 (stereo not given),inactive,
CN(N=O)C(N)=O,inactive,
CCCCC(CC)C(=O)Cl (stereo not given),inactive,
c1ccc(-c2cccc(-c3ccccc3)c2)cc1,inactive,
Cc1cc(Cl)ccc1OC(C)C(=O)O (stereo not given),inactive,
Brc1ccc(Oc2c(Br)cc(Br)cc2Br)c(Br)c1,inactive,
N#Cc1ccccc1Cl,inactive,
Brc1ccc(Br)cc1,inactive,
C=CCOC(N)=O,inactive,
Cc1ccc(CCl)cc1,inactive,
O=C(CBr)c1ccc(O)cc1,inactive,
O=S(=O)(C(Cl)(Cl)Cl)C(Cl)(Cl)Cl,,11.1 µM (active)
COC(F)(C(F)(F)C(F)(F)F)C(F)(C(F)(F)F)C(F)(F)F (stereo not given),inactive,
COC(=O)Nc1cccc(OC(=O)Nc2cccc(C)c2)c1,inactive,
O=C1C[C@@H]2OCC=C3CN4CC[C@]56c7ccccc7N1[C@H]5[C@H]2[C@H]3C[C@H]46,inactive,
CCOC(=O)C(SP(=S)(OC)OC)c1ccccc1 (stereo not given),inactive,
O=C(NC(=O)c1c(F)cccc1F)Nc1cc(Cl)c(OC(F)(F)C(F)C(F)(F)F)cc1Cl (stereo not given),inactive,
CC(c1ccccc1)(c1ccc(O)cc1)c1ccc(O)cc1,inactive,
CCCCOP(=O)(CCCC)OCCCC,inactive,
